# Test results reported in ChEMBL document CHEMBL4888484, “Replenishing the malaria drug discovery pipeline: Screening and hit evaluation of the MMV Hit Generation Library 1 (HGL1) against asexual blood stage Plasmodium falciparum ,using a nano luciferase reporter read-out” (2022).
# Screen size: about 4,800 compounds; about 420 (8.8%) showed an effect of 50% or more. What follows is part of a selection rich in strong results, with near analogues and random picks from the rest.
# Test system: Plasmodium falciparum
# Test: Confirmatory screen in NF54 nanoGlo assay, in single point, at 2uM, 72h
# Assay type: functional, Erythrocyte
# Conditions: timepoint 72 hour
row,Compound,% Inhibition [%]
1,C[C@H]1CCCN(S(=O)(=O)NCC(=O)Nc2ccccn2)C1,-15
2,O=C(c1ccccc1OCC1CC1)N1CC(O)C1,-5
3,CC1(C)Oc2ccc(S(=O)(=O)NC3CCCCC3)cc2NC1=O,-8
4,CCc1cccc(NC(=O)N2CCN(C3=CC4=NC[C@H](C)N4C=N3)CC2)c1,46
5,C[C@H]1CN(Cc2cc3c(cc2Br)OCO3)CCN1S(C)(=O)=O,-2
6,CC(C)c1ncsc1C(=O)NC(C)(C)C(=O)NCC1CCCC1,-13
7,COc1ccc(-c2nccn3cc(C(=O)NCC(C)C)nc23)cc1,-2
8,O=C(NCCN1CCCCC1)c1n[nH]c2c1CCc1ccccc1-2,1
9,Cc1noc(C)c1CN1CCCN(C(=O)c2n[nH]c3ccccc23)CC1,0
10,COc1cc(C(=O)NC2CCCCC2)cc2occc12,-8
11,Cc1ccccc1CNC(=O)[C@H]1CCCN(c2nc3cccnc3n(Cc3ccccc3)c2=O)C1,-6
12,O=C(Cn1ccnc1)N1CCCCCC1CC(O)c1ccccc1 (configuration not stated),0
13,CCOc1cccc(-c2ccc3nc(-c4cccc(OC)c4)c(CCC(=O)NCCc4ccc(OC)c(OC)c4)n3c2)c1,23
14,CC(C)c1cc(=O)[nH]c(-n2nc(C3CC3)cc2NC(=O)c2ccc(F)cc2)n1,93
15,COc1ccc(OCC(=O)Nc2ccc(N3CCn4c(nc5ccccc54)C3)cc2Cl)cc1,-8
16,COc1ccc(Cn2nc(C)n(-c3cccc(F)c3)c2=O)cc1,-1
17,O=C(c1ccccc1F)N(Cc1nccn1Cc1ccccc1F)CC1CC1,20
18,O=C(Nc1cc(-c2onc3c2CCCC3)cc(C(F)(F)F)c1)c1cncc(Br)c1,95
19,Cc1cccc(N2CCN(C(=O)c3ccc4c(c3)C(=O)N(c3cc(C)on3)C4=O)C[C@@H]2C)c1,-3
20,Cc1ccc(Cn2c(=O)c(N3CCC[C@H](C(=O)NCc4ccccc4F)C3)nc3ccccc32)cc1,-4
21,O=C(NCc1cccnc1)c1cnn2c3c(cnc12)CCCC3,-4
22,CC(C)NC(=O)c1ccc(CN2C(=O)COc3ccc(C(=O)COc4ccc(F)c(F)c4)cc32)o1,4
23,Cc1ccc([C@H]2C=NN(c3ccc(Br)cc3)C2=O)cc1,20
24,CC(=O)N1CCc2cc(-c3ccc(C(=O)NCCC(C)C)cc3)ccc21,2
25,Oc1ccc(C2=C(c3ccccc3)N=NCN2O)c(O)c1,-14
26,CC(C)(C)OC(=O)N1CCCC(C(O)C(F)(F)F)C1 (configuration not stated),6

row,Compound,% Inhibition [%]
1,O=C(CN1C=CCC=C1c1nc(-c2ccc(Br)cc2)cs1)c1ccccc1,35
2,O=C(Cc1ncc(C(F)(F)F)cc1Cl)c1ccc(Cl)cc1Cl,-6
3,Cn1cncc1CC(=O)Nc1ccnc(NC(=O)OC(C)(C)C)c1,96
4,Cc1c(C(=O)NCCc2ccc(Cl)cc2)oc2ccc3c(c12)[C@@H](O)CC(C)(C)O3,4
5,CC(CC1OCC(C[N+]2(Cc3ccccc3)CCCCC2)O1)CC(C)(C)C (configuration not stated),57
6,COc1ccc(OC)c(NC(=O)Cn2cnc3nc(N4CCOCC4)ncc3c2=O)c1,8
7,O=C(NCc1cccc(Br)c1)c1ccc(Cl)c(-n2cnc3cccnc32)c1,-1
8,Cc1nn(-c2ncccn2)c2c1[C@@H](c1ccccc1)CC(=O)N2,-16
9,Clc1ccc(COc2ccc(Cl)cc2CNCCCn2ccnc2)c(Cl)c1,95
10,NCc1ccc(O)c(Br)c1,2
11,CC(C)(C)c1ccc(C(=O)N[C@H]2CCCC[C@@H]2NC(=O)c2ccc(C(C)(C)C)cc2)cc1,-5
12,Cc1onc(N)c1S(=O)(=O)Nc1ccncc1,-7
13,Cc1c(C)c2ccc(NC(=O)c3cc4ccccc4o3)cc2[nH]c1=O,74
14,CC(C)c1ccc(Oc2cnn(-c3cccc(Cl)c3)c(=O)c2Nc2cccc(C(=O)NC3CC3)c2)cc1,48
15,CN(CCCNC(=O)Cc1n[nH]c(=O)c2ccccc12)Cc1ccccc1,-2
16,CC(C)CC(=O)Nc1ccc2c(c1)C(N1CCC(C)CC1)=Nc1ccccc1O2,0
17,O=C(NCc1ccccc1)c1cnn2c3c(cnc12)CCCCCC3,2
18,COc1cc(C)c2[nH]c3c(c(=O)c2c1)CN(CC(=O)Nc1ccc2c(c1)OCCO2)CC3,16
19,Cn1nc(C(=O)Nc2nnc[nH]2)ccc1=O,4
20,O=C(N[C@H](c1ccccc1)C1CC1)c1cccnc1O,-9
21,CC1=CC(=[N+](CCO)CCO)C=C/C1=C(\c1ccc(N(CCO)CCO)cc1C)c1ccccc1Cl,91
22,COc1ccc(-c2nccn3cc(C(=O)N4CCN(c5cccc(OC)c5)CC4)nc23)cc1,-6
23,COc1cc(OC)c(NC(=O)COc2ccccc2-c2nc3ccccc3s2)cc1Cl,0
24,CCN(CC)[C@H](CNC(=O)C1=NN(C)C(=O)CC1)Cc1ccccc1,2
25,O=C1C2C3C=CC(C3=C(c3ccccc3)c3ccccc3)C2C(=O)N1CCO (configuration not stated),-5
26,COc1cc(C(=O)Nc2scnc2C)cc(OC)c1OC,-1

row,Compound,% Inhibition [%]
1,CN1CCC(NCC[C@@H](Cc2ccccc2Cl)c2ccc(Cl)cc2)CC1,82
2,CC(=O)Nc1ccc(NC(=O)CN2CCCN(c3cncc(F)c3)CC2)cc1,-1
3,COc1ccc(N2CCN(c3nc(-c4ccccc4)cs3)CC2)cc1,-6
4,Cc1nn(C)c(Cl)c1NC(=O)OCc1ccc(F)cc1,-4
5,Cc1cc(C)c(NC(=O)OCc2cccc3cccnc23)c(C)c1,83
6,O=C(C[C@@]1(O)C(=O)N(Cc2ccc(Cl)cc2Cl)c2ccccc21)c1ccccn1,-10
7,CN([C@H]1CCc2ccccc21)S(=O)(=O)c1ccc2c(c1)CCC2,7
8,c1ccc(Nc2nc(-c3ccccc3)cc(-c3ccccc3)n2)cc1,3
9,CCc1c(NC(=O)[C@@H](C)C2CC2)nnn1CCc1ccc(OC)cc1,-1
10,O=C(Cc1cccs1)Nc1ncc(Cc2ccccc2)s1,4
11,O=S(=O)(c1ccccc1C(F)(F)F)N1CC[C@]2(CCN(c3cccnc3)C2)C1,-2
12,CCO[C@@H](C)C(=O)Nc1n[nH]c(Cc2cccc(F)c2)n1,-1
13,Cc1nccc(NC(=O)C2CCC(F)(F)CC2)c1Cl,-4
14,COc1ccc2c(O)cc(-c3ccccc3)nc2c1,-2
15,O=S(=O)(c1ccco1)N1CC[C@H](Oc2ccccc2)C1,2
16,CNCCc1c(-c2ccccc2)[nH]n(-c2ccccc2)c1=O,63
17,Cc1ccccc1C(=O)NCC(=O)NCCc1c[nH]c2ccccc12,-7
18,COc1nc(NC2CCS(=O)(=O)CC2)ncc1F,75
19,Cc1nc2cc(F)ccc2cc1C(=O)N1CCN(S(=O)(=O)c2ccc(Br)cc2)CC1,0
20,Cc1cccc(C(=O)Nc2c(C#N)c(-c3ccccc3)c(-c3ccccc3)n2Cc2ccccc2)c1,3
21,CCN1CCN(c2nc(O)c3c(n2)NC(=O)C[C@H]3c2cccc(F)c2)CC1,-11
22,Cc1c(-c2nn(-c3nc(C4CC4)cc(C(F)(F)F)n3)c(-c3cnn(C)c3C)c2Cl)cnn1C,69
23,c1cc(Cn2cnc3c2CCCC3)cs1,-15
24,O=C(Nc1nc2ccc(F)cc2s1)c1cccc2c(Br)cccc12,-1
25,Cc1cc(C(=O)NCc2ccco2)nn1C(F)F,-13
26,Cc1ccc2c(c1)c1c(n2S(=O)(=O)c2ccc(C(C)(C)C)cc2)CCCN(C)C1,76

row,Compound,% Inhibition [%]
1,CC(C)N1CCO[C@H](C(=O)Nc2c[nH]nc2-c2ccccc2)C1,-5
2,C[C@@]1(C(=O)NCc2ccccc2)Cn2nc(-c3ccccc3)cc2C(=O)N1c1ccc2c(c1)OCCO2,58
3,Cc1ccccc1CNC(=O)CN(C(C)C)C1CCOCC1,21
4,O=C(O)c1csc(-c2csc(CCN3C(=O)c4ccccc4C3=O)n2)n1,3
5,COc1ccccc1CNC(=O)c1cnn2c(-c3ccc(Cl)cc3)ccnc12,-4
6,O[C@@H](Cc1ccc2ccccc2n1)c1ccccc1,-5
7,O=C(CCC(=O)Nc1cccnc1)NCc1ccc2c(c1)OCO2,-2
8,Cc1c(-c2nn(-c3ccccc3)c(-c3cnn(C)c3C)c2Cl)cnn1C,-4
9,O=C(NCC1CCOCC1)c1ccc2n[nH]c(=O)n2c1,-1
10,COC[C@H](NCCc1cc(F)cc2c1OCOC2)C1CC1,63
11,CNC(=NCCCOc1cccc(OC)c1)NC,-6
12,Cc1cnn(Cc2cc(C(=O)N(C)Cc3nc4ccccc4n3C)no2)c1,-6
13,CCNc1nc(C)cc(Nc2ccc(NS(=O)(=O)c3c(C)noc3C)cc2)n1,92
14,Cc1cc(C)cc(Nc2nc(C)cc(=O)n2CC(=O)N2CCN(c3ccc(F)cc3)CC2)c1,-1
15,Cc1cnc(NC(=O)C(=O)N2CCC[C@H](n3cccn3)C2)s1,-4
16,Cc1cc(-c2ccccc2)nc(O)c1S(C)(=O)=O,-3
17,Cc1ccc(NC(=O)c2cc3nccc(-c4ccc(F)cc4)n3n2)nc1,-7
18,CC(C)(C)CCS(=O)(=O)N1CCC[C@H]1C1CCCCC1,0
19,Cc1cc(=O)[nH]c(-n2nc(C3CC3)cc2NC(=O)C(c2ccccc2)c2ccccc2)n1,91
20,COc1ccc(N2CCN(C(=O)c3ccc(F)cc3)[C@@H](C)C2=O)cc1,5
21,CCNC(=O)NCCOC(=O)c1cccc(C)c1Cl,1
22,O[C@H]1CNCC[C@@H]1Nc1cc(-c2ccccc2)nc2ccccc12,46
23,COc1ccc(CNC(=O)[C@H](C)n2ccc3cc(S(=O)(=O)N4CCCC4)ccc32)cc1OC,0
24,Cc1nnc2ccc(S(=O)(=O)Nc3cc(F)cc(F)c3)cn12,-4
